# Test results reported in the supplement of paper PMC8728848.
# The full list was thinned out, with the strongest signals kept by preference.
# B1: GS14009A-pdi-495-27-495 (Parabacteroides distasonis) (protein)
# chain: FEEVNTDPDSPTDVPTTNLLAYSLYYTSYRLYDRWFAMDEPMTFCGYASKMTYIDESRYNFRTGVQDTNWEYLYRILNNLKDIEKRATFNETPNMLNVSKVMQVHLMQVATDRWRDVPYTDAAKMTDGILQPKYDKQEDIYPGLLATLKEAADGFADGGSDDLGEGDLLFGGDIEKWQRYCNSMRLRLAMRISEVSPALAKETVEEVMGNPTKYPIMESNDDNAFFWWIGTDPNYYEPMADGYRTRKTEYCAADVIVDHMNTREDPRRSSYFQPTKESVEAGEPKYVGYTIGAKANAVASKYSIWGARFFTDLAGFSPYMRVAEPWFCVAEASMLGWNTGISAEDAYNKAVTYSMEENSVSAEDIADYLANAGKFTNDKKQIYYEEWVAMFKQGMEGWSLYRRTGVPDNLYPAPGRPANYSNHNVPPFRSPYPDKERNLNNANCAPFDAEVVDNLWGKQMWWDTRTGVH
# Experiments:
# Experiment in all cases: glycan array binding signal (z-score within array); higher = stronger binding
# Details in all cases: glycan notation: IUPAC condensed, linker removed
# [1] = biological target: Gal3S(b1-3)[Fuc(a1-4)]GlcNAc
# Outline: (§1)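 The binding signal is a Z-score computed within each array and averaged over linkers. Arrays of the same protein sequence at different concentrations or buffers were also averaged together. Data originate from 3228 arrays in the Consortium for Functional Glycomics database, kept only where the protein sequence was available.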
# [2] = biological target: GalNAc(b1-4)GlcNAc(b1-3)GalNAc(b1-4)GlcNAc
# Outline: as §1
# [3] = biological target: Glc(a1-4)Glc(a1-4)Glc(a1-4)Glc
# Outline: as §1
# [4] = biological target: GlcA(b1-6)Gal
# Outline: as §1
# [5] = biological target: GlcNAc(a1-4)Gal(b1-4)GlcNAc(b1-3)Gal(b1-4)Glc
# Outline: as §1
# [6] = biological target: GlcNAc(a1-4)Gal(b1-4)GlcNAc(b1-3)Gal(b1-4)[Fuc(a1-3)]GlcNAc(b1-3)Gal(b1-4)[Fuc(a1-3)]GlcNAc
# Outline: as §1
# [7] = biological target: GlcNAc(b1-2)[GlcNAc(b1-6)]Man(a1-6)[GlcNAc(b1-2)Man(a1-3)]Man(b1-4)GlcNAc(b1-4)[Fuc(a1-6)]GlcNAc
# Outline: as §1
# [8] = biological target: GlcNAc(b1-3)Gal(b1-4)GlcNAc(b1-3)Gal(b1-4)GlcNAc(b1-2)[GlcNAc(b1-3)Gal(b1-4)GlcNAc(b1-3)Gal(b1-4)GlcNAc(b1-6)]Man(a1-6)[GlcNAc(b1-3)Gal(b1-4)GlcNAc(b1-3)Gal(b1-4)GlcNAc(b1-2)Man(a1-3)]Man(b1-4)GlcNAc(b1-4)[Fuc(a1-6)]GlcNAc
# Outline: as §1
# [9] = biological target: GlcNAc(b1-3)Gal(b1-4)GlcNAc(b1-6)[GlcNAc(b1-3)Gal(b1-3)]GalNAc
# Outline: as §1
# [10] = biological target: GlcNAc(b1-6)GalNAc
# Outline: as §1
# [11] = biological target: Kdn(a2-3)Gal(b1-4)GlcNAc
# Outline: as §1
# [12] = biological target: Neu5Ac(a2-3)Gal(b1-3)GalNAc(b1-4)[Neu5Ac(a2-8)Neu5Ac(a2-3)]Gal(b1-4)Glc
# Outline: as §1
# [13] = biological target: Neu5Ac(a2-3)Gal(b1-3)[GlcNAc(b1-6)]GalNAc
# Outline: as §1
# [14] = biological target: Neu5Ac(a2-3)Gal(b1-4)GlcNAc(b1-2)[Neu5Ac(a2-3)Gal(b1-4)GlcNAc(b1-4)]Man(a1-3)[GlcNAc(b1-4)][Neu5Ac(a2-3)Gal(b1-4)GlcNAc(b1-4)Man(a1-6)]Man(b1-4)GlcNAc(b1-4)GlcNAc
# Outline: as §1
# [15] = biological target: Neu5Ac(a2-3)Gal(b1-4)GlcNAc(b1-3)Gal(b1-4)GlcNAc(b1-3)Gal(b1-4)GlcNAc(b1-2)Man(a1-3)[Neu5Ac(a2-3)Gal(b1-4)GlcNAc(b1-3)Gal(b1-4)GlcNAc(b1-3)Gal(b1-4)GlcNAc(b1-2)Man(a1-6)]GalNAc
# Outline: as §1
# [16] = biological target: Neu5Ac(a2-3)Gal(b1-4)GlcNAc(b1-6)GalNAc
# Outline: as §1
# [17] = biological target: Neu5Ac(a2-3)Gal(b1-4)[Fuc(a1-3)]GlcNAc
# Outline: as §1
# [18] = biological target: Neu5Ac(a2-3)Gal6S(b1-4)GlcNAc
# Outline: as §1
# [19] = biological target: Neu5Ac(a2-3)[GalNAc(b1-4)]Gal(b1-4)Glc
# Outline: as §1
# [20] = biological target: Neu5Ac(a2-6)Gal(b1-4)GlcNAc(b1-2)Man(a1-3)[Man(a1-6)]Man(b1-4)GlcNAc(b1-4)GlcNAc
# Outline: as §1
# [21] = biological target: Neu5Ac(a2-6)Gal(b1-4)GlcNAc(b1-2)Man(a1-3)[Neu5Ac(a2-3)Gal(b1-4)GlcNAc(b1-2)Man(a1-6)]Man(b1-4)GlcNAc(b1-4)GlcNAc
# Outline: as §1
# [22] = biological target: Neu5Ac(a2-6)Gal(b1-4)GlcNAc(b1-3)Gal(b1-4)GlcNAc(b1-3)Gal(b1-4)GlcNAc
# Outline: as §1
# [23] = biological target: Neu5Gc(a2-3)Gal(b1-4)GlcNAc
# Outline: as §1
binder,measurement,setting,value
B1,glycan array binding signal (z-score),[1],0.01
same,glycan array binding signal (z-score),[2],-0.71
same,glycan array binding signal (z-score),[3],-0.358
same,glycan array binding signal (z-score),[4],0.626
same,glycan array binding signal (z-score),[5],-0.147
same,glycan array binding signal (z-score),[6],1.93
same,glycan array binding signal (z-score),[7],-0.199
same,glycan array binding signal (z-score),[8],2.44
same,glycan array binding signal (z-score),[9],0.415
same,glycan array binding signal (z-score),[10],0.174
same,glycan array binding signal (z-score),[11],-0.615
same,glycan array binding signal (z-score),[12],-0.25
same,glycan array binding signal (z-score),[13],-0.177
same,glycan array binding signal (z-score),[14],0.12
same,glycan array binding signal (z-score),[15],1.45
same,glycan array binding signal (z-score),[16],-0.512
same,glycan array binding signal (z-score),[17],-0.201
same,glycan array binding signal (z-score),[18],-0.508
same,glycan array binding signal (z-score),[19],-0.129
same,glycan array binding signal (z-score),[20],-0.647
same,glycan array binding signal (z-score),[21],-0.631
same,glycan array binding signal (z-score),[22],-0.311
same,glycan array binding signal (z-score),[23],-0.276
